BAZ2B block = blocks human BAZ2B; Potency, µM (top dose mostly 114 µM), usual class: inhibitors; 360,000 tested, 4.4% active; Q9UIF8; AlphaScreen BAZ2B-H3K14Ac peptide displacement; AID 504333; also: nearly all actives have a fitted effect of over 60% in size
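Multi-concentration screen (max 110 uM) measuring displacement of acetylated histone H3 peptide from BAZ2B by AlphaScreen, using 50 nM protein, 50 nM peptide and 10 ug/mL streptavidin donor plus Ni-chelate acceptor beads.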
PI5P4K alpha inh = PI5P4K alpha (human) kinase inhibition; PI5P4Kalpha enzyme, ADP-Glo luminescence, 60 min; hits give low values; 330,000 tested, 1.2% active; max response, %; AID 652105; active = max response of -50% or lower; inconclusive = between -30% and -50%; inactive = -30% or higher; also: value at the top dose of about 77 µM
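Single end-point luminescence (ADP-Glo) quantified ADP from PI5P4Kalpha turnover; ATP 5 microM final, 1 h at RT, 0.1% CHAPS and 0.28 mM EGTA in HEPES pH 7.4.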
JMJD2A Tudor inh = JMJD2A Tudor domain (human) inhibition | O75164 | AlphaScreen JMJD2A-Tudor / H3K4me3 peptide binding | Potency, µM (highest dose often 114 µM), hits mostly inhibitors | 390,000 tested, 4.4% active | AID 504339; also: nearly all actives have a fitted effect of over 50% in size
Target sequence (O75164 whole entry, looked up, the tested form may be a part): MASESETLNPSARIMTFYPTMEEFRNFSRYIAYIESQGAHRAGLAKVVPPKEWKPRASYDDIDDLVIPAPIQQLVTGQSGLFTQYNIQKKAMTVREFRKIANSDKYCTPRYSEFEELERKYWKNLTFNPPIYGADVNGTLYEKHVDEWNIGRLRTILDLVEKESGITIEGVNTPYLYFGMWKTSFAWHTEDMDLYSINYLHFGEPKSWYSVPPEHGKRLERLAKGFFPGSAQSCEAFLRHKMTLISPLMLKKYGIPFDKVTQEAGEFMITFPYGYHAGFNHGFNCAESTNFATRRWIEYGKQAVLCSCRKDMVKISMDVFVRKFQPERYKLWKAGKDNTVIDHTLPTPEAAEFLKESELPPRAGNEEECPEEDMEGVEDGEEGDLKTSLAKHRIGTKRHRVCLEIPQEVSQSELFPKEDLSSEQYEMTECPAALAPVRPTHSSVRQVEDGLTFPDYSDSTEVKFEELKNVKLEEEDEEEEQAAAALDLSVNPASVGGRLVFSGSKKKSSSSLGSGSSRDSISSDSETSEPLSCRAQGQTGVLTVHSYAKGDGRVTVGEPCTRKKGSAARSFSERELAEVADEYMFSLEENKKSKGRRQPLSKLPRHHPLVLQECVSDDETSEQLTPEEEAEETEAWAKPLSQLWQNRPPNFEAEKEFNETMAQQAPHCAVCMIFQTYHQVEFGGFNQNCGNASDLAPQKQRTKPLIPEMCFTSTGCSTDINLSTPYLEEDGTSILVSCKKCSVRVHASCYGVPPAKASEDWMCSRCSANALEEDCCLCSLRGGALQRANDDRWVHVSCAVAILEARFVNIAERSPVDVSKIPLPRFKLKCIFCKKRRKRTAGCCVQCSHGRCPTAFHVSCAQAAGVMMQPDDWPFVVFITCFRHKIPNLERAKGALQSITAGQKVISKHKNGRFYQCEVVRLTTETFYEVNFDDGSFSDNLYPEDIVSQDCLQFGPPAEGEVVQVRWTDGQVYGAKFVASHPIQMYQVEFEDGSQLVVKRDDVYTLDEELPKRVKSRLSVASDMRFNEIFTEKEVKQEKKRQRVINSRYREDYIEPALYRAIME
HP1b binding inh = blocks HP1-beta chromodomain binding to methylated histone tails; AID 540317; AlphaScreen HP1-beta / biotin-H3K9me3 peptide binding; Potency, µM (top dose mostly 114 µM), usual class: inhibitors; P83916; 390,000 tested, 0.56% active; also: nearly all actives have a fitted effect of over 70% in size
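HP1-beta protein (50 nM final) preincubated 30 min at room temperature with biotinylated H3(1-18)K9me3 peptide (50 nM) in PBS pH 7.4, 0.01% Tween-20, then compound added for 30 min. AlphaScreen streptavidin donor/nickel chelate acceptor beads (10 ug/mL final), 30 min dark, luminescence read.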
GCN5L2 inh = blocks human GCN5L2 histone acetyltransferase; Q92830; GCN5L2 HAT assay, ThioGlo1 CoA-SH fluorescence; Potency, µM (doses to about 58.9 µM), usual class: inhibitors; 390,000 tested, 0.21% active
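Preincubate 20nM GCN5L2 with compound 15 min, RT → add 50uM ThioGlo1 + 75uM H3(1-25) + 70uM acetyl-CoA → read fluorescence 0 and 20 min. Primary qHTS; fluorescent artifacts likely.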
PLK1 PBD block = blocks phosphopeptide binding to human PLK1 polo-box domain. Plk1 PBD binding of FITC phosphopeptide, fluorescence polarization. Potency, µM, hits mostly inhibitors. 360,000 tested, 2.8% active. AID 720504; also: series mostly up to about 57 µM; nearly all actives have a fitted effect of over 65% in size
Hits are given with their value; 0 = inactive; ? = inconclusive; - = not tested or not shown; [ ] = remark or other dose. In the library only some 7% were active in any assay of this set; here they are far more common. Unless noted, calls follow the shape of the dose curve; as a rule, active = well fitted curve in the direction sought with a large enough effect; inconclusive = small, poorly fitted or top-dose-only effect, or another doubt; inactive = no such curve, though single readings can be large; an effect the other way counts as inactive or inconclusive.

SMILES | BAZ2B block | PI5P4K alpha inh | JMJD2A Tudor inh | HP1b binding inh | GCN5L2 inh | PLK1 PBD block
O=C1/C(=C\c2ccc(O)c(O)c2)C(c2ccccc2)=NN1c1ccccc1 | 8.9µM | -75 | 14µM | ? | 0 | 15µM
COc1ccc(Nc2nc(C(=O)N3CCc4ccccc4C3)cs2)cc1 | ? | 0 | 45µM | ? | 0 | 0
Cc1ccc2sc(NNC(=O)c3cc(=O)c4ccccc4o3)nc2c1C | 50µM | ? | 56µM | ? | 0 | 0
O=c1[nH]c(Cc2ccc(F)cc2)nc2scc(-c3ccc(F)cc3)c12 | 0 | 0 | ? | ? | 0 | 5.97µM
O=C1CC2(CCN(C(=O)c3cccc(F)c3)CC2)Oc2ccccc21 | 0 | 0 | 0 | 0 | 0 | 0
Cc1nn(CC(=O)OCC(=O)c2ccccc2)c(C)c1[N+](=O)[O-] | - | 0 | 0 | 0 | 0 | 0
Cc1cc(N2C(=O)C(O)=C(C(=O)c3ccco3)C2c2cccc(Oc3ccccc3)c2)no1 (stereo not drawn) | ? | -68 | ? | 0 | 0 | ?
Cc1ccc(S(=O)(=O)N2C[C@H]3[C@H]4C(=O)N(c5ccccc5)C(=O)[C@H]4C[C@H](OC(=O)NC4CC4)[C@@]3(O)C2)cc1 | - | 0 | - | - | - | 0
O=C(Nc1ccc(S(=O)(=O)Nc2nccs2)cc1)c1ccc(=O)[nH]c1 | 50µM | ? | ? | 0 | 0 | ?
O=C(O)CCC(=O)N1N=C(c2cccs2)CC1c1cn(-c2ccccc2)nc1-c1ccccc1 (stereo not drawn) | ? | 0 | 0 | 0 | 0 | 0
COc1ccc(C(=O)N2CCC3(CCN(Cc4cc(C(F)(F)F)cc(C(F)(F)F)c4)CC3)CC2)cc1 | - | - | - | - | 0 | -
CS(=O)(=O)c1ccc2c(c1)sc1nc(=O)c(/C=C3/C=CC(=O)C(O)=C3)c(N)n12 | 14.1µM | -80.2 | 7.08µM | 15.8µM | ? | 0
CCOc1ccc(C(C)=O)cc1COC(=O)c1ccccc1C(=O)N(C)Cc1ccccc1 | 0 | 0 | 0 | 0 | 0 | 0
CN(C(=O)c1cc2c(=O)n3ccccc3nc2n1C)c1ccccc1 | 0 | - | 0 | 0 | 0 | -
COC(=O)c1sccc1NC(=O)c1c(Cl)cccc1Cl | 0 | 0 | 0 | 0 | 0 | 0
C=C(C(=O)Nc1ccccc1)c1ccc(C)cc1 | 0 | 0 | 0 | 0 | 0 | 0
CCn1cc(C(=O)NCc2ccco2)c(=O)c2cc(F)c(N3CCN(C(=O)c4ccco4)CC3)cc21 | 56µM | ? | 0 | 0 | 0 | 0
O=C(O)c1cc(N(Cc2ccccc2O)Cc2ccccc2O)ccc1O | - | - | 50µM | 0 | - | -
Cc1nn(-c2ccccc2)c(C)c1C(=O)OCC(=O)Nc1cccc(S(N)(=O)=O)c1 | 0 | 0 | 0 | 0 | 0 | 0
Cn1c(=O)c(-c2cc(=O)[nH][nH]2)c(O)c2ccccc21 | 56µM | ? | 35µM | 0 | 0 | ?
O=C1CCCc2c1cc(-c1ccccc1)n2-c1ccccc1 | 25µM | - | 40µM | ? | 0 | 0
O=C(NCC1CCCCC1)c1ccc(Br)o1 | 0 | 0 | 0 | 0 | 0 | 0
O=P(O)(O)OC[C@H]1O[C@](O)(COP(=O)(O)O)[C@@H](O)[C@@H]1O | - | - | - | - | 0 | -
O=[N+]([O-])c1ccc(O)c(/C=N/Nc2ccccc2Cl)c1 | 0 | 0 | 0[11.4 µM] | 0 | ? | 27µM
CCN(CC)C(=O)C1CCCN(Cc2ccc3c(c2)OCO3)C1 (stereo not drawn) | ? | 0 | 7.1µM | 0 | 0 | 0
SMILES | BAZ2B block | PI5P4K alpha inh | JMJD2A Tudor inh | HP1b binding inh | GCN5L2 inh | PLK1 PBD block
COc1ccc(C2Nc3ccccc3C(=O)N2CCc2ccccc2)cc1COc1ccc(NC(C)=O)cc1 (stereo not drawn) | - | - | 0 | - | - | -
O=C(COC(=O)c1cncc(Br)c1)Nc1nnc(-c2ccccc2)o1 | - | ? | 50µM | 0 | - | 0
CC(C)(C)C1CCC(=NNC(=S)Nc2cccnc2)CC1 (stereo not drawn) | ? | 0 | ? | 0 | 0 | 0
Cc1ccc(S(=O)(=O)NCC(=O)OCN2C(=O)c3ccccc3C2=O)cc1 | 0 | ? | ? | 0 | 0 | 5.32µM
Cc1ccc(NC(=O)Cn2nc(C(=O)O)c3ccccc3c2=O)c([N+](=O)[O-])c1 | 0 | 0 | 0 | 0 | 0 | 0
FC(F)Oc1ccc(/C=N/c2c(-c3ccc(OC(F)F)cc3)nc3n2CCS3)cc1 | ? | 0 | 50µM | ? | 0 | 0
COc1ccc(CCNC(=O)C(=O)NCC(c2ccco2)S(=O)(=O)c2ccc(C)cc2)cc1 (stereo not drawn) | 0 | - | 0 | 0 | 0 | -
CC(=O)Nc1cccc(/C(C)=N\NC(=O)c2ccc(Cn3nc([N+](=O)[O-])c(Cl)c3C)o2)c1 | 0 | 0 | 50µM | 0 | 0 | 21µM
COc1ccc(-c2cc(C(F)(F)F)nc(NCc3ccccc3)n2)cc1 | 0 | - | 0 | 0 | 0 | -
Oc1ccc(/C=N/N=C/c2ccc(O)c(O)c2)cc1O | 10µM | 0 | 7.9µM | 0 | 0 | 0
O=C(CCCc1nc(-c2ccco2)no1)Nc1ccccc1[N+](=O)[O-] | ? | - | 0 | 0 | 0 | -
Cc1ccc2c(c1)C(=C(C#N)C#N)C(=O)N2CCN1CCOCC1 | 0 | 0 | 0 | 0 | 0 | 12µM
O=C(COC(=O)c1ccccc1OCc1ccccc1Cl)NCC1CCCO1 (stereo not drawn) | - | 0 | 0 | 0 | 0 | 0
COc1ccc(OC)c(C2C3=C(N=C4SCC(=O)N42)c2ccccc2CC3)c1 (stereo not drawn) | 50.1µM | 0 | ? | 0 | 0 | ?
Nc1cc(=O)[nH]c(SCC(=O)Nc2cc([N+](=O)[O-])ccc2Cl)n1 | 0 | 0 | ? | ? | 0 | 21.2µM
CNc1nc(NCc2ccc(N(C)C)cc2)c2sccc2n1 | - | 0 | - | - | - | 0
Cc1cccc(-c2nn(-c3ccccc3)cc2C(=O)N2CCN(C3CCS(=O)(=O)C3)CC2)c1 (stereo not drawn) | 0 | 0 | 0 | 0 | 0 | 0
CC(C)Cn1c(SCC(=O)Nc2ccc3[nH]c(=O)[nH]c3c2)nc2ccccc2c1=O | 0 | 0 | 0 | 0 | 0 | 0
N#Cc1ccc(C(=O)N2CCCCC2c2cc(C(=O)Nc3ccc4c(c3)OCO4)no2)cc1 (stereo not drawn) | - | 0 | - | - | - | 0
c1coc(CNC2CCCCCCC2)c1 | 89µM | 0 | 50µM | 0 | 0 | ?
COc1cc2c(cc1OC)CN(C(=O)c1oc3ccccc3c1C)CC2 | ? | 0 | 0 | 0 | 0 | 0
O=[N+]([O-])c1ccc(CN2CCSCC2)cc1 | 71µM | 0 | 1.6µM | 25µM | 0 | 0
O=C(O)c1sc2cccc(Cl)c2c1Cl | 0 | 0 | 0[11.4 µM] | 0 | 0 | 24µM
CCOc1ccc(NCc2nc3ccccc3n2CCOc2ccccc2)cc1 | 11.2µM | 0 | 17.8µM | 0 | 0 | 0
Cc1sc2ncn(CC(=O)NCCCC(=O)N3CCCCC3)c(=O)c2c1C | 0 | 0 | 0 | 0 | 0 | 0
SMILES | BAZ2B block | PI5P4K alpha inh | JMJD2A Tudor inh | HP1b binding inh | GCN5L2 inh | PLK1 PBD block
O=c1c2ccccc2c(-c2ccccc2)nn1Cc1c(Cl)cccc1Cl | 0 | - | 0 | 0 | 0 | 0
COc1ccc2c(c1)cc(CNc1ccc(OC)c(OC)c1)c(=O)n2CC(=O)Nc1ccc(F)cc1 | ? | - | 0 | 0 | 0 | -
Cc1ccc2c(c1)N(C)/C(=C/c1cccc[n+]1CCO)S2 | 0 | 0 | ? | 0 | 0 | 0
C=CCN(CC=C)CCCOc1ccc(C)cc1OC | 25µM | 0 | 0.32µM | ? | 0 | 0
O=C(O)CSc1c2c(nc3cc(C(=O)Nc4ccc(F)c(Cl)c4)ccc13)CCCC2 | 50µM | 0 | 0 | 0 | 0 | 0
COc1ccc(S(=O)(=O)NCC(c2ccc(N(C)C)cc2)N2CCc3ccccc32)cc1 (stereo not drawn) | ? | - | 22µM | ? | 0 | -
C/C(=N/NC(=O)c1ccc(C)s1)c1cccnc1 | 0 | 0 | 35µM | 0 | 0 | 0

Screening data as filed in PubChem.
